Records with an inconclusive call do not appear. More than one record can exist for a structure, and the calls need not agree. Active and inactive are the calls of the source. Unless noted, the call rests on the fitted dose curve.

Among the data in PubChem BioAssay (Tox21) are outcome and Potency values, retold here.

The nature of test [1]: qHTS assay to identify small molecule agonists of the NFkB signaling pathway (AID 1159509; active means well fitted curve in the direction sought with a large enough effect in the signal ratio in the repeat runs, not every such curve was filed as active; the % refers to the signal ratio; further: series mostly up to about 61 µM). Summed up:
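After overnight attachment, reporter cells received test compounds, DMSO or positive controls and were incubated 5 hr at 37 C. FRET substrate was then added for 1.5 hr at room temperature before dual-emission fluorescence reading.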
(In general: In qHTS, concentration-response curves come from the screen itself.)

Test [2] is described as follows: qHTS assay to identify small molecule agonists of the NFkB signaling pathway - cell viability counter screen (AID 1159515). Further: series mostly up to about 61 µM; nearly all actives have a fitted effect of over 55% in size. Summed up:
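Viability in NFkB-bla ME-180 cells was measured by CellTiter-Glo luminescence, 30 min room temperature, in wells already treated 5 hr with compounds and read for reporter FRET.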

Test [3] in a line: qHTS assay to identify small molecule agonists of the endoplasmic reticulum stress response signaling pathway - cell viability counter screen (AID 1159517).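 Further: HeLa cells carrying an ER stress response element beta-lactamase reporter; series mostly up to about 61 µM; nearly all actives have a fitted effect of over 50% in size.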 Summed up:
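Cells, HeLa ESRE-bla; density, 1,500/well; dosing, 5 hr at 37 C, 5% CO2; readout, CellTiter-Glo luminescence after 30 min RT.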

Test [4] in a line: qHTS assay to identify small molecule antagonists of the retinoid-related orphan receptor gamma (ROR-gamma) signaling pathway - cell viability counter screen (AID 1159520; active means well fitted curve in the direction sought with a large enough effect in the repeat runs; an effect the other way counts as inactive or inconclusive; further: nearly all actives have a fitted effect of over 50% in size; further: potency means the concentration at half of the fitted maximal effect). Summed up: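 Cytotoxicity was read from cellular ATP (CellTiter-Glo luminescence) after 16 hr at 37 C with 1 uM doxycycline induction. The inducer was added 2 hr after compound transfer to Tet-on ROR gamma CHO cells.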

Test [5] has as its target Nuclear receptor ROR-gamma (Homo sapiens) (UniProt P51449). Description: qHTS assay to identify small molecule antagonists of the retinoid-related orphan receptor gamma (ROR-gamma) signaling pathway (AID 1159521; active means well fitted curve in the direction sought with a large enough effect in the repeat runs; an effect the other way counts as inactive or inconclusive; further: nearly all actives have a fitted effect of over 50% in size; further: potency means the concentration at half of the fitted maximal effect). The gist of the method: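 Screening format: cell-based luciferase reporter in CHO cells with doxycycline-inducible RORγ. Compound pre-exposure lasts 2 h, doxycycline is 1 uM final, induction runs 16 h at 37 C, and ONE-Glo luminescence is read.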

The nature of test [6]: qHTS assay to identify small molecule agonists of the AP-1 signaling pathway - cell viability counter screen (AID 1159525). Further: nearly all actives have a fitted effect of over 55% in size. The gist of the method:
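Luminescent ATP readout (Cell Titer Glo, 30 min RT), normalised to DMSO and tetra n-octyl ammonium bromide controls. Cells were ME-180 AP-1-bla in 0.5% dialyzed FBS Opti-MEM, with a 5 h, 37 °C compound exposure.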

Test [7] can be described thus: qHTS assay to identify small molecule agonists of the vitamin D receptor (VDR) signaling pathway - cell viability counter screen (AID 743224; active means well fitted curve in the direction sought with a large enough effect in the repeat runs; an effect the other way counts as inactive or inconclusive; further: nearly all actives have a fitted effect of over 50% in size; further: potency means the concentration at half of the fitted maximal effect). Summed up: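 VDR-bla cell line, quantitative HTS format; 16 h compound incubation (37C, 5% CO2); ATP-based CellTiter-Glo luminescence measured in the reporter assay wells.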
The nature of test [8]: qHTS assay to identify small molecule agonists of the endoplasmic reticulum stress response signaling pathway (AID 1159516; active means well fitted activation curve with a large enough effect in the signal ratio in the repeat runs, not every such curve was filed as active; the % refers to the signal ratio). The gist of the method: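 ER stress element reporter (bla) in HeLa. 1,500 cells/well, overnight attachment; 5 hr compound; 2 hr RT substrate; dual-emission fluorescence.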
Test [9] in a line: qHTS assay to identify small molecule agonists of the AP-1 signaling pathway (AID 1159526).
The nature of test [10]: qHTS assay to identify small molecule antagonists of the vitamin D receptor (VDR) signaling pathway - cell viability counter screen (AID 743225; active means well fitted curve in the direction sought with a large enough effect in the repeat runs; an effect the other way counts as inactive or inconclusive; further: nearly all actives have a fitted effect of over 50% in size). Summed up: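 In this counter screen, VDR-bla HEK 293T cells receive test compound plus 3 nM final calcitriol for 16 h at 37C. Room-temperature steps of 2 h with the beta-lactamase substrate, then 30 min with CellTiter-Glo, precede the luminescence read.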

Regarding `CCOC(=O)[C@]1(c2ccccc2)Oc2ccccc2[C@@H]1N`, in test [1], the compound was called inactive. In addition, the Potency entry in test [2], in test [3], in test [4], in test [5] and in test [6] was “inactive” throughout.
On to `CCCCCCCCCCOC(=O)c1ccccc1C(=O)OCCCCCCCCCC`, for which the Potency result in test [7], in test [2] and in test [4] was “inactive” each time. Further, the outcome in test [1], in [8] and in [9] was inactive.
Turning to `OC(c1ccc(Cl)cc1)(c1ccc(Cl)cc1)c1cccnc1`, the outcome in test [1] was inactive. For the same compound, the Potency result in test [2], in test [3], in [4] and in test [6] was “inactive” in each case. Also, in test [5], the Potency was 54.5 µM (active).
Consider `CCCC(=O)Cl`, for which the Potency result in test [7], in test [10], in test [2], in [5] and in test [6] was “inactive” throughout. Further, the compound was called inactive in [1], in [8] and in test [9].
On to `Brc1ccc(Oc2ccccc2)cc1`, for which the Potency result in [7], in test [10], in test [2], in test [4] and in test [6] was “inactive” throughout. The compound was called inactive in test [1], in [8] and in [9]. Moreover, the Potency in [5] is 55.8 µM (active) and inactive.
As for `CC(=O)c1cc2c(cc1C)C(C)(C)C(C)CC2(C)C` (configuration not stated), the Potency in test [7] is 49 µM (active). Moreover, the Potency result in [10], in test [2] and in test [4] was “inactive” each time. The compound was called inactive in test [1] and in test [8].
In the case of `C=CCOC(C)=O`, the Potency entry in test [7], in [10], in test [2], in [4], in test [5] and in test [6] was “inactive” in each case. Besides, the compound was called inactive in [1], in [8] and in test [9].
`NCCCNCCCN`: the result in [1], in test [8] and in [9] was inactive. In addition, the Potency entry in [2], in test [4] and in test [6] was “inactive” throughout.
For the compound `CS/C(C)=N/OC(=O)N(C)SN(C)C(=O)O/N=C(\C)SC`, the Potency entry in [7], in [10], in test [2], in test [3] and in [6] was “inactive” throughout. Further, the compound was called inactive in [1]. Moreover, the Potency was 43.3 µM (active) in [4] and 38.6 µM (active) in test [5].
As for `C[N+](C)(C)CCCl`, the Potency result in test [7], in test [10], in test [2], in test [4] and in test [6] was “inactive” each time. The compound was called inactive in [1], in test [8] and in [9].
As for `O=Cc1ccc2c(c1)OCO2`, the Potency result in test [7], in [10], in test [2], in test [3], in test [4] and in test [5] was “inactive” in each case. The Potency result in test [6] was “inactive”. Further, the outcome in test [1] and in [9] was inactive.
Consider `ClC=C(Cl)Cl`, for which the Potency result in test [7], in [10], in test [2], in test [3], in test [4] and in test [5] was “inactive” in each case. Moreover, the Potency result in [6] is “inactive”. Further, the call in test [1] and in test [9] was inactive.
As to `CCOP(=S)(OCC)Oc1nc(Cl)c(Cl)cc1Cl`, the Potency entry in [7], in [10], in test [2], in [3], in test [4] and in [6] was “inactive” throughout. Also, the call in [1] was inactive.
As to `CCOC(=O)C(Cl)C(C)=O` (configuration not stated), the Potency result in test [7], in test [2], in test [4] and in [6] was “inactive” each time. Besides, the outcome in [1] and in test [9] was inactive.
For `COC1=CC(=O)O[C@@H](CCc2ccccc2)C1`, the Potency entry in [7], in test [3], in test [4], in test [5] and in test [6] was “inactive” throughout. The compound was classed as inactive in test [1], in [8] and in [9].
Take `CC(C)=CCOc1c2occc2cc2ccc(=O)oc12`: the Potency result in test [7], in test [10], in test [2], in test [3], in test [4] and in [6] was “inactive” throughout. Further, the result in test [1] and in test [9] was inactive.
Take `N#C/C(N)=C(/N)C#N`: the Potency entry in [7], in test [10], in test [3], in [4], in test [5] and in [6] was “inactive” in each case. Besides, the result in test [1], in [8] and in test [9] was inactive.
For the compound `O=NN1CCCCCC1`, the Potency entry in [7], in test [10], in [2], in test [3], in test [4] and in [6] was “inactive” in each case. The result in test [1] and in test [9] was inactive.
As to `[O-][Cl+]O`, the Potency entry in test [7], in test [10], in test [2] and in [3] was “inactive” each time. Besides, the compound was classed as inactive in test [1] and in test [9].
Take `CC(C)(Cl)[N+](=O)[O-]`: the Potency entry in test [7], in [10], in [2], in test [4] and in test [6] was “inactive” in each case. The outcome in test [1] and in test [9] was inactive.
Take `CCOP(=S)(OCC)Oc1cc(Cl)c(Br)cc1Cl`: the Potency entry in test [10], in test [2], in [4], in test [5] and in test [6] was “inactive” each time. Moreover, the result in [1] was inactive.
On to `COC(=O)C(Cl)C(=O)OC`, for which the Potency result in [7], in test [10], in test [2], in test [3], in test [4] and in test [6] was “inactive” throughout. For the same compound, the result in [1] and in [9] was inactive.
Consider `CN1C(=O)C(O)N=C(c2ccccc2)c2cc(Cl)ccc21` (configuration not stated), for which the Potency entry in [7], in [10], in test [2] and in [6] was “inactive” in each case. For the same compound, the outcome in test [1] and in test [9] was inactive.
As to `CCCCN(N=O)C(=N)N[N+](=O)[O-]`, the Potency entry in [7], in test [10], in [2] and in test [3] was “inactive” each time. In [1], the result was inactive.
Turning to `NC(=O)C(Cl)(Cl)Cl`, the Potency result in test [7], in [10], in test [3], in test [4], in test [5] and in test [6] was “inactive” in each case. For the same compound, the outcome in test [1], in [8] and in test [9] was inactive.
For `CNP(=O)(OC)Oc1ccc(C(C)(C)C)cc1Cl` (configuration not stated), the Potency entry in test [7], in test [10], in test [2], in [3], in test [4] and in test [6] was “inactive” each time. Also, the outcome in test [1] and in [9] was inactive.
As for `CCCN(CCC)c1c([N+](=O)[O-])cc(S(C)(=O)=O)cc1[N+](=O)[O-]`, the Potency entry in test [7], in test [10], in test [2], in [3] and in test [4] was “inactive” throughout. Besides, the result in test [1] and in test [9] was inactive.
`N#Cc1cc(I)c(O)c(I)c1`: the compound was classed as inactive in [1], in [8] and in test [9]. The Potency entry in test [3], in test [4] and in test [6] was “inactive” each time. The Potency in test [5] is 24.3 µM (active).
`BrCC(Br)C1CCC(Br)C(Br)C1` (configuration not stated): the Potency entry in test [10], in [2] and in test [4] was “inactive” in each case. The result in test [1] was inactive.
In the case of `CCCN(CC1CC1)c1c([N+](=O)[O-])cc(C(F)(F)F)cc1[N+](=O)[O-]`, the Potency entry in test [7], in [10], in [2], in test [3], in [5] and in test [6] was “inactive” throughout. Also, the result in [1] and in [9] was inactive.
